Out of some 360,000 compounds screened, about 2,800 (0.78%) were called active. Cut-off read from the data, not from the text of the source: active = inhibition above about 26%; inactive = the rest. Shown is part of a subset that was picked to be rich in actives.
The compounds below were run on Nicotinate-nucleotide adenylyltransferase NadD (Staphylococcus aureus N315) (assay: inhibitors of S. aureus NadD, primary screen, biochemical, colorimetric, uHTS (AID 602399)). Settings: purified NadD enzyme, colorimetric absorbance read-out; at 20 µM; stronger effect = higher value.

inhibition, inactive:
CCn1cc(C(=O)NC2CCCCCC2)c(=O)c2cc(S(=O)(=O)N3CCCCC3)ccc21 -1.8%, CCCc1nc(SCC(=O)Nc2ccccc2OC)c2c(=O)n(C)c(=O)n(C)c2n1 -1.01%, O=C1CCC(C(=O)N2CCN(c3ccccc3Cl)CC2)CN1CC1CCCCC1 (stereo not given) 5.68%, NC(=O)NC(=O)CSc1nc2cc([N+](=O)[O-])ccc2n1-c1cccc(C(F)(F)F)c1 17.8%, C/C(=N\NC(=O)CSc1nc2ccccc2c(=O)n1-c1ccccc1C)c1cccs1 2.02%, C#CCOCCOCCOCCNc1nc(N2CCOCC2)nc(N2CCN(C(=O)[C@H](Cc3ccc(O)cc3)n3cc(CCO)nn3)CC2)n1 -4.41%, COc1cccc(CNC(C)C(=O)Nc2ccc(S(=O)(=O)N3CCCC3)cc2)c1 (stereo not given) 0.261%, CC(=O)Nc1ccc(SCC(=O)Nc2ccccc2Oc2ccccc2)cc1 -2.74%, COc1ccc([N+](=O)[O-])cc1NCC(=O)c1ccc(C)cc1 7.38%, O=C1c2cccc(OCC(=O)N3N=C(c4cccs4)CC3c3ccc(F)cc3)c2CCN1Cc1ccccc1 (stereo not given) 26.5%, CCc1nn(CCCC(=O)Nc2ccc(C)c(C)c2)c(=O)c2cc3occc3n12 5.14%, Cc1ccc(C(=O)N/C(=C\c2cn(C)c3ccccc23)C(=O)N2CCN(C)CC2)cc1 -3.04%, Cc1[nH]c(N)nc(=S)c1CCCNc1ccccc1 4.24%, Cc1noc(C)c1NC(=O)Nc1cccc2c1O[C@H](CN(C)C(=O)Nc1ccccc1)[C@@H](C)CN([C@H](C)CO)C2=O -4.23%, Cc1ccc(NC(=O)CCNC(=O)c2ccc([N+](=O)[O-])cc2)cc1S(=O)(=O)N1CCOCC1 0.847%, Cc1ccc(N2CCN(c3ccc([N+](=O)[O-])cn3)CC2)c(C)c1 1.39%, Cc1nccc(-c2ccc(-n3c(C)ccc3C)cc2)n1 3.88%, CCC(C)N(C(=O)COC(=O)C1C(C(=O)OC)=C(C)NC(C)=C1C(=O)OC)C1CCS(=O)(=O)C1 (stereo not given) 1.18%, COc1cc(C(F)(F)F)c(C(=O)N(C)c2ccc(Cl)cc2)cn1 -3.26%, CCCNC(=O)c1cnc(-c2ccccc2)nc1-c1ccccc1 -3.59%, O=C(c1ccc(CS(=O)(=O)c2ccccc2)o1)N1CCN(c2ccccc2)CC1 1.5%, CN(C)c1ccc(/C=N/NC(=O)c2ccc(Cn3cc(Br)cn3)o2)cc1 4.66%, COc1ccc(C2CC(c3ccccc3)=NN2C(=O)CSc2nccc(=O)[nH]2)cc1 (stereo not given) 9.94%, O=C(Nc1nnc(-c2ccc(Cl)cc2)o1)c1ccccc1Br 9.64%, Cc1noc(C)c1S(=O)(=O)Nc1ccc(C(=O)N2CCN(c3ccc(F)cc3)CC2)cc1 10.7%, O=C(N/N=C/c1cccc(OC(=O)c2ccc([N+](=O)[O-])cc2)c1)c1cccnc1 -12.9%, O=C(COC(=O)c1cc(S(=O)(=O)N2CCOCC2)ccc1F)NC1CC1 -7.35%, COc1ccc(N2CCN(C(=O)CNC(=O)c3ccc(C(C)(C)C)cc3)CC2)cc1 -1.98%, COc1cc(OC)cc(C(=O)NNC(=O)Cc2cccs2)c1 10.7%, COc1cc(/C=C(\C#N)C(=O)Nc2ccc3ccccc3c2)c([N+](=O)[O-])cc1OC 5.18%, COC(=O)c1ccc(C2NC(=O)NC(C)=C2C(=O)N(C)C)cc1 (stereo not given) -2.37%, CCN(CC)S(=O)(=O)c1cccc(-c2n[nH]c(=S)n2/N=C/c2ccc(C(=O)OC)cc2)c1 24.3%, O=C(CCC(=O)N1CCCC1)Nc1ccc([N+](=O)[O-])cc1 -6.64%, COC(=O)c1ccc(C(=O)OC)c(NC(=S)N2CCN(c3ccc(F)cc3)CC2)c1 -1.25%, O=C(N/N=C/c1ccoc1)c1ccc(Cl)cc1Cl -0.584%, COCCCn1c(C(=O)NC2CCCCC2)cc2c(=O)n3cccc(C)c3nc21 2.49%, COc1ccc2c(c1OC)C(=O)N(c1ncn[nH]1)C2 0.954%, Cc1ccc(N(CC(=O)NCC2CCCO2)C(=O)CNS(=O)(=O)c2ccc(Cl)cc2)cc1 (stereo not given) 2.66%, O=C(CC(NS(=O)(=O)c1ccc(Cl)cc1)c1ccco1)NC1CCCC1 (stereo not given) 1.19%, CC(NC(=O)C(=O)N/N=C/c1ccc(Cl)cc1)c1ccccc1 (stereo not given) -0.376%, COc1ccc(Cl)cc1C(=O)NNC(=S)NC1CCCC1 2.3%, O=C(COc1nc2ccccc2nc1N1CCOCC1)NCC(F)(F)F -2.03%, Cc1ccc(C(=O)COC(=O)CCN2C(=O)C3C4CCC(C4)C3C2=O)cc1C (stereo not given) 4.2%, Clc1cccc(-c2nc3nc4ccccc4nc3n2Cc2ccco2)c1 -0.737%, CC(C)(C)c1ccc(C(=O)N2CCC(C(=O)N3CCCCC3)CC2)cc1 -0.861%

inhibition, active:
COc1ccc(Cl)cc1C(=O)NNC(=S)NC(=O)/C=C/c1ccco1 41.2%, CC(C)c1ccc2c(c1)c(SC(C)(C)C)c(CC(C)(C)C(=O)O)n2Cc1ccc(Cl)cc1 31.8%, Cc1cc(C(=O)CSc2nc(N)cc(=O)[nH]2)c(C)n1CCc1ccc(Cl)cc1 45.2%, Clc1ccccc1CSc1nnc(-c2ccco2)c(-c2ccco2)n1 29.3%, Cc1nn2c(c1-c1ccccc1)N=C(c1ccco1)CC2c1ccccc1 (stereo not given) 35.5%, COc1cccc2sc(NNC(=O)c3nc4ccccc4s3)nc12 36.6%, CC(C)CC1C(=O)N(Cc2cn(Cc3ccco3)nn2)CCS(=O)(=O)N1Cc1ccc(-c2ccc(Cl)c(Cl)c2)cc1 (stereo not given) 35%, Cc1cc(C)c(S(=O)(=O)NN=C2c3ccccc3[C@H]3Cc4csc[n+]4[C@@H]23)c(C)c1 44%, COc1ccccc1-n1c(=S)[nH]c2c(sc(=S)n2-c2ccc(C)cc2C)c1=O 26.4%, CCC(=C/c1sc2ccc3ccccc3c2[n+]1C)/C=C1\Sc2ccc3ccccc3c2N1C 38.9%

— PubChem BioAssay AID602399 (Sanford-Burnham Center for Chemical Genomics, 2012)
